Laboratory results reported in PubChem BioAssay AID1521 (The Scripps Research Institute Molecular Screening Center, 2009).
The list shows a part of the results. Calls of active or inactive are those of the source.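 Rule for the calls: active = mean inhibition above the hit cutoff derived in the earlier primary screen (cut at about 25% in these data); inactive = the rest.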

Experiment: viability loss in Ba/F3 EpoR-JAK2V617F cells, confirmation, JAK2V617F inhibitor project, cell-based, luminescence, triplicate (AID 1521);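 note: 0% = DMSO-treated cells and 100% = JAK inhibitor I control wells; higher means lower luminescence from reduced cell ATP and viability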
Settings: CellTiter-Glo luminescence, at 5.6 µM, hits give high values

With `CN(C)CC1Oc2ccccc2OC1(O)c1ccccc1` (stereo unspecified) the inhibition was 98.7% (active).
